Compounds with a hit are over-represented: about 4% of the library has one in this group of screens.
esBAF inh: blocks esBAF chromatin remodeling in mouse ES cells. reporter increase, % at 12.5 µM. 350,000 tested, 2% active. Bmi1-luciferase knock-in reporter, 24 h; 100% = twice the neutral-well signal. AID 602393; in the data active means activation above about 40%; inconclusive means no clear call, values can overlap the other calls;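 further: 0% = median of the plate's neutral control wells and 100% = double that signal; a rise in the Bmi1 reporter signal indicates esBAF inhibition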
MITF TRPM1 HTS: MITF TRPM1 promoter activation in melanoma cells; SK-MEL-5 TRPM1-promoter luciferase, 24 h; % of positive control, neutral wells = 0; activation, % at 12.5 µM; 300,000 tested, 0.75% active; AID 588334;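 active means mean activation of at least 80% with every replicate also reaching 80%; inconclusive means mean reaches 80% but some replicate falls short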;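 further: 0% = neutral control wells and 100% = parthenolide positive control wells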
PAX8 reporter: inhibitors of PAX8 transcriptional activity in RMG-I cells; 360,000 tested, 1.2% active; inhibition, % at 12.6 µM; RMG-I TPO-luciferase reporter, SteadyGlo, 24 h;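 active means mean replicate inhibition at least 60% with every replicate also reaching 60%; inconclusive means only one of the two criteria is met; inactive means mean below 60% and not all replicates reaching 60%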;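 further: luciferase light reporting Pax8 driven TPO promoter activity; plate controls were median of neutral control wells for no effect and mitoxantrone controls for full effect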
MITF TRPM1 inh: inhibitors of MITF-driven TRPM1 promoter in melanoma cells. 330,000 tested, 0.83% active. SK-MEL-5 TRPM1 promoter luciferase, 24 h. inhibition, % at 12.5 µM;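 active means mean inhibition across replicates of 60% or more, whatever share of single replicates reaches that level; inconclusive means some that reach 60%, reason not given; inactive means mean inhibition across replicates below 60%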
EWS-Fli block: blocks EWS/Fli oncoprotein-driven transcription; A673 NR0B1-luciferase reporter, viability-normalised; AID 651661; inhibition, % at 12.6 µM; 350,000 tested, 0.67% active;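 active means mean inhibition of at least 50% after viability correction, with every replicate also passing that limit; inconclusive means mean reaches 50% but only one of two replicates passes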;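 further: firefly luciferase signal divided by Alamar Blue viability fluorescence both relative to DMSO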
Wnt act: Wnt/beta-catenin pathway activation. AID 743398. 300,000 tested, 1.2% active. activation, % at 9.35 µM. Wnt/beta-catenin reporter cell assay, activator, plate reader; in the data active means activation above about 30%, passing the limit was not always enough; inconclusive means no clear call, values can overlap the other calls;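 further: 0% = neutral control wells and 100% = positive control wells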
* = called active by the depositor; u = inconclusive; x = no result given.

SMILES | esBAF inh | MITF TRPM1 HTS | PAX8 reporter | MITF TRPM1 inh | EWS-Fli block | Wnt act
Cc1cccc(/C(N)=N/OC(=O)c2cccc3ccccc23)c1 | 49* | 41 | -99 | -33 | x | 25
CCOC(=O)c1c(C)sc2c1N(C(=O)CCl)c1cc(Cl)ccc1S2 | x | -81 | x | 82* | x | x
O=[N+]([O-])c1cccc(-c2ccc(C(=S)N3CCOCC3)o2)c1 | 29 | 23 | -95 | -28 | -40 | -3
CC(Cc1ccccn1)NC(=O)c1ccc(OC2CCN(CCc3ccccc3)CC2)cc1 (stereo unspecified) | x | 58 | -42 | -57 | x | 13
COc1ccc(-c2c(-c3cc(OC)c(OC)c(OC)c3)noc2C)cn1 | -48 | x | x | x | x | x
O=C(Oc1cccc(/C=N/Nc2nc(Nc3ccccc3)nc(N3CCOCC3)n2)c1)c1ccco1 | x | 103* | -5 | -93 | 9 | -1
N#Cc1cccc(-c2ccc(C3[C@@H]4CN(S(=O)(=O)c5ccccc5F)C[C@H]3N4)cc2)c1 (stereo partly specified) | x | x | -4 | x | 0 | x
O=C(CCCn1c(=O)oc2ccccc21)Nc1ccccc1 | 51* | 50 | x | -54 | -38 | 5
C[C@H](CO)N1C[C@H](C)[C@@H](CN(C)C(=O)Cc2ccccc2)Oc2cc(C#Cc3ccccc3F)ccc2S1(=O)=O | 1 | x | 74* | x | 34 | x
C[C@@H]1CN([C@@H](C)CO)C(=O)Cc2cc(NS(=O)(=O)c3ccc(Cl)cc3)ccc2O[C@@H]1CN(C)Cc1ccc(-c2ccccc2)cc1 | -4 | x | -12 | x | 1 | x
CC(C)(C)C(=O)N1CCc2cc(-c3csc(N)n3)ccc21 | -54 | -13 | x | 12 | x | x
CCCc1cnc(N2CCN(C(=S)NC)CC2)nc1 | 37 | x | -170 | -57 | -94 | 40*
CCOC(=O)c1c[nH]n(-c2ccccc2)c1=O | 18 | 2 | 6 | -1 | -6 | -1
Cc1cc(-c2ccc(S(=O)(=O)N(C)c3ccc(C)c(C)c3)s2)on1 | -18 | -26 | 15 | 29 | x | -1
C[C@H]1CCCCO[C@@H](CN(C)C(=O)Nc2ccc(C(F)(F)F)cc2)[C@@H](C)CN([C@@H](C)CO)C(=O)c2cc(NS(=O)(=O)c3cn(C)cn3)ccc2O1 | 0 | x | 91* | x | 28 | x
C[C@H]1CCCCO[C@@H](CN(C)C(=O)NC2CCCCC2)[C@@H](C)CN([C@@H](C)CO)C(=O)c2cc(NS(=O)(=O)c3ccc(F)cc3)ccc2O1 | 2 | x | 40 | x | 10 | x
CCO[C@H]1OC(C(=O)N2CCCC2)=C[C@@H](c2ccc(Br)cc2)[C@@H]1CCCO | x | x | -12 | x | -7 | x
Cc1ccc2c(c1)sc(-c1ccc(N(C)C)cc1)[n+]2C | -9 | -61 | 55 | 62* | 26 | -4
CN(C)CCCNC(=O)C[C@H]1CC[C@H]2[C@H](COc3ccc(NC(=O)c4ccc5c(c4)OCO5)cc3C(=O)N2C)O1 | 4 | x | -37 | x | -19 | x
C[C@@H]1CCCCO[C@@H](CN(C)C)[C@H](C)CN([C@@H](C)CO)C(=O)c2cc(NC(=O)NC3CCCCC3)ccc2O1 | 0 | x | -1 | x | 6 | x
CCC1CCCCN1C(=O)CSc1nnc(-c2cccc(Cl)c2)o1 (stereo unspecified) | 50* | x | -80 | x | -61 | 19
O=C(C=Cc1cccnc1)c1ccccc1 | x | -42 | -115 | 40 | 2 | -4
COc1ccc(C)cc1NS(=O)(=O)c1ccc(-c2cnc(C3CC3)o2)cc1 | -29 | -68 | 99* | 68* | 42 | -13
CC(C)C(=O)Nc1ccc2c(c1)C(=O)N(C)[C@H]1CC[C@@H](CC(=O)NCc3ccc(F)cc3)O[C@H]1CO2 | 4 | x | 13 | x | 7 | x
CCN1CCN(CCCNC(=O)c2ccc(NC(=O)C3=CSCCO3)cc2)CC1 | 8 | 7 | 2 | -2 | -16 | 1
SMILES | esBAF inh | MITF TRPM1 HTS | PAX8 reporter | MITF TRPM1 inh | EWS-Fli block | Wnt act
Cc1cccc(-c2nnc(SCc3ccccc3)o2)c1 | 63* | 44 | -186 | -53 | x | 42*
COc1ccc2c(c1)C(C)=CC(C)(C)N2S(=O)(=O)c1ccc(NC(C)=O)cc1 | -8 | x | 64* | 38 | 48 | -7
O=C(/C=C/c1ccncc1)c1ccc2c(c1)OCCO2 | x | 2 | -22 | -2 | 4 | -1
Cc1cccc(Nc2nc(N)nc(CSc3nccn3C)n2)c1 | 53* | x | -102 | -53 | x | x
Cc1ccc(C23CC4CC(CC(NC(=O)NCCN(C)C)(C4)C2)C3)cc1 | -11 | x | 9 | 20 | x | -6
CC(=O)c1ccc(NC(=O)C2(c3ccccc3)CCOCC2)cc1 | 55* | 58 | -160 | -60 | x | 14
COc1cc(CNn2cnnc2)ccc1OCC(=O)NC1CCCCC1 | -12 | 5 | x | -7 | x | -2
CSCC[C@H](NC(=O)[C@@H]1Cc2ccccc2CN1)C(=O)NC1CCCCC1 | x | -1 | 4 | -1 | x | -2
CCC(=O)N(C)C[C@@H]1Oc2cc(C#CC3CCCC3)ccc2S(=O)(=O)N([C@@H](C)CO)C[C@@H]1C | 10 | x | x | x | 11 | x
c1ccc(C[n+]2cccc3c4ccccc4ccc32)cc1 | -37 | -62 | x | 62* | x | x
Nc1nnc(CC(=O)N/N=C/c2ccc(-c3cccc(C(=O)O)c3)o2)s1 | x | 8 | -11 | -7 | -23 | 38*
COc1ccc(C(=O)Nc2ccccn2)cc1 | -5 | -1 | x | 2 | x | x
O=C(CN1CCOCC1)N1CC2(C1)[C@H](c1ccccc1)[C@@H](CO)N2Cc1ccccc1 | x | x | x | x | 7 | x
O=C(Nc1ccc2nc3n(c(=O)c2c1)CCCCC3)c1ccccc1[N+](=O)[O-] | 21 | 12 | -9 | -37 | x | 5
COC(=O)[C@H]1[C@H](CO)[C@H]2Cn3c(ccc(-c4cccc(F)c4)c3=O)[C@H]2N1CC1CCCC1 | 8 | x | 9 | x | 5 | x
CCC(=O)N1CC2(C1)[C@H](c1ccccc1)[C@H](CO)N2C(=O)c1cccnc1 | x | x | -9 | x | 1 | x
COc1ccc(/C=C2\CCC(C3CCCC3)C2=O)cc1OC (stereo unspecified) | 30 | 74 | -12 | -73 | -119 | 33*
C[C@@H]1CN([C@H](C)CO)C(=O)c2cc(NC(=O)C3CCCCC3)ccc2O[C@@H](C)CCCCO[C@H]1CN(C)Cc1ccc(C(F)(F)F)cc1 | 3 | x | 26 | x | -3 | x
C[C@@H]1CN([C@@H](C)CO)C(=O)c2cc(NC(=O)Nc3ccc(F)cc3)ccc2O[C@@H](C)CCCCO[C@@H]1CN(C)C(=O)C1CCCCC1 | 0 | x | 13 | x | 3 | x
CCS(=O)(=O)N1Cc2ccccc2CC1C(=O)Nc1nccs1 (stereo unspecified) | 44* | 29 | -17 | -31 | -20 | 26
O=C(NC1CCCCC1)N[C@H]1CC[C@@H](CCNS(=O)(=O)c2ccc(F)cc2)O[C@@H]1CO | 2 | x | -3 | x | 4 | x
CS(=O)(=O)c1ccc(CNC(=O)C2(C(F)(F)F)CC(CCCO)CCCO2)cc1 (stereo unspecified) | x | x | 22 | x | 59* | -2
Cn1nccc1C(=O)Nc1ccc(Cl)cc1 | 48* | 63 | x | -61 | -64 | 3
O=C(COC(=O)c1ccccc1F)NC1CCCC1 | 2 | -8 | 20 | 3 | -8 | 3

Source: PubChem (Broad Institute)
